Laboratory results taken from PubChem BioAssay (Tox21).
Inconclusive results are not listed. Active and inactive are the calls of the source. The call rests on the fitted dose curve; in most records, active means well fitted curve in the direction sought with a large enough effect in the repeat runs; inconclusive means weak or mixed curves; inactive means no such curve, though single readings can be large; an effect the other way counts as inactive or inconclusive.

Key:
[1] = target: Nuclear receptor subfamily 1 group I member 2 (Rattus norvegicus) (UniProt Q9R1A7); experiment: Rat pregnane X receptor (rPXR) activation by small molecules, qHTS assay (AID 1346983); conditions: rPXR luciferase reporter cells, One-Glo luminescence, 24 h; hits give high values; further: nearly all actives have a fitted effect of over 20% in size
Nuclear receptor subfamily 1 group I member 2 (Rattus norvegicus), sequence (Q9R1A7 whole entry, looked up): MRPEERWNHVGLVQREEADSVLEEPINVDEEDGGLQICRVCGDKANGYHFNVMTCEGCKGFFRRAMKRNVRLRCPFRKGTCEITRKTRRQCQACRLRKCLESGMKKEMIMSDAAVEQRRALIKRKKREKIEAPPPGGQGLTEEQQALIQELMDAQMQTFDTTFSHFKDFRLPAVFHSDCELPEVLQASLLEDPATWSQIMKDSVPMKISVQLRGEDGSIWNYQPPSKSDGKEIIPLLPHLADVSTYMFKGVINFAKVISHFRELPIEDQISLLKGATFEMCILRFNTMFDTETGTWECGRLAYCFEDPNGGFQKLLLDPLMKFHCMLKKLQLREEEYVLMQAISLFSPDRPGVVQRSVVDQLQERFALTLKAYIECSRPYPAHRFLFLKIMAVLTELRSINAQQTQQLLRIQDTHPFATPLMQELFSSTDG
In short: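 Cell-based rPXR activation assay: rPXR cells, 2,000 per well, rested 5hr at 37 C, then exposed to compounds in DMSO for 24 hr at 37 C. Luciferase activity read by One-Glo luminescence after 30 min at room temperature.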

[2] = target: Nuclear receptor subfamily 1 group I member 2 (Homo sapiens) (UniProt O75469); experiment: CYP3A4 induction through human pregnane X receptor (PXR) by small molecules, qHTS assay (AID 1346984); conditions: DPX-2 HepG2 PXR, CYP3A4-luciferin luminescence, 24 h; series mostly up to 46.1 µM; further: nearly all actives have a fitted effect of over 40% in size
In short: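 DPX-2 reporter cells; 24h cpd, 37C; Luciferin-IPA 3uM final x3h; One-Glo 30 min RT; lumi read.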

[3] = target: Nuclear receptor subfamily 1 group I member 2 (Homo sapiens) (UniProt O75469); experiment: Human pregnane X receptor (PXR) activation by small molecules, qHTS assay (AID 1346985); conditions: DPX-2 HepG2 CYP3A4-luciferase, 24 h; series mostly up to 38.3 µM; further: nearly all actives have a fitted effect of over 40% in size; further: potency means the concentration at half of the fitted maximal effect
In short: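 DPX-2 cells (HepG2 co-transfected with a PXR response element and a CYP3A4-promoter luciferase construct) were seeded at 2,000 per well, rested 5 hr at 37C, then exposed to DMSO-dissolved compounds for 24 hr. Activation was read as luciferase luminescence.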

[4] = target: Cytochrome P450 1A2 (Homo sapiens) (UniProt P05177); experiment: Cytochrome P450 Family 1 Subfamily A Member 2 (CYP1A2) small molecule antagonists: luciferase reporter qHTS assay (AID 1671199); conditions: P450-Glo CYP1A2 enzyme, luciferin luminescence, 1 h; series mostly up to 115 µM; further: nearly all actives have a fitted effect of over 50% in size; further: potency means the concentration at half of the fitted maximal effect
Cytochrome P450 1A2 (Homo sapiens), sequence (P05177 whole entry, looked up): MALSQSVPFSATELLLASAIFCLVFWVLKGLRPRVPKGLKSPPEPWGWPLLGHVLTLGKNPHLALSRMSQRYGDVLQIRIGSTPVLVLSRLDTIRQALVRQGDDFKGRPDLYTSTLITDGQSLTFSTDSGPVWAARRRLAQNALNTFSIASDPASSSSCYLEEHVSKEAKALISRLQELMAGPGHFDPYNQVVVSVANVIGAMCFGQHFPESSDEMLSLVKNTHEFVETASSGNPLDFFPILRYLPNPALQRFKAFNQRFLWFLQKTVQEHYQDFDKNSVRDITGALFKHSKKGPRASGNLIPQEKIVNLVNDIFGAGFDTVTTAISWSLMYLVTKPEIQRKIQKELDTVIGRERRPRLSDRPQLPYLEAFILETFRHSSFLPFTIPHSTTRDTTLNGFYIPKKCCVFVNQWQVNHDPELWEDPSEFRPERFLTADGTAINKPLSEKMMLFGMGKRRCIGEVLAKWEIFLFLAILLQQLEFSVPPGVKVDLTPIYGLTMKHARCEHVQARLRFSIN
In short: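 Signal from luciferin formed by CYP1A2 from a proluciferin substrate is read as luminescence, expressed in relative luminescence units. Compounds sit with enzyme 10 min, NADPH-driven reaction runs 1 h, all at room temperature.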

[5] = target: Voltage-gated inwardly rectifying potassium channel KCNH2 (Homo sapiens) (UniProt Q12809); experiment: Human Ether-a-go-go-Related Gene (hERG) channel small molecule antagonists: fluorescence cell-based qHTS assay (AID 1671200); conditions: hERG-U2OS cells, FluxOR thallium flux fluorescence; series mostly up to 76.8 µM; further: nearly all actives have a fitted effect of over 50% in size; further: potency means the concentration at half of the fitted maximal effect;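 on activity change, negative = inhibition: hERG-expressing U2OS cells given a thallium stimulus after FluxOR II dye loading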
Voltage-gated inwardly rectifying potassium channel KCNH2 (Homo sapiens), sequence (Q12809 whole entry, looked up): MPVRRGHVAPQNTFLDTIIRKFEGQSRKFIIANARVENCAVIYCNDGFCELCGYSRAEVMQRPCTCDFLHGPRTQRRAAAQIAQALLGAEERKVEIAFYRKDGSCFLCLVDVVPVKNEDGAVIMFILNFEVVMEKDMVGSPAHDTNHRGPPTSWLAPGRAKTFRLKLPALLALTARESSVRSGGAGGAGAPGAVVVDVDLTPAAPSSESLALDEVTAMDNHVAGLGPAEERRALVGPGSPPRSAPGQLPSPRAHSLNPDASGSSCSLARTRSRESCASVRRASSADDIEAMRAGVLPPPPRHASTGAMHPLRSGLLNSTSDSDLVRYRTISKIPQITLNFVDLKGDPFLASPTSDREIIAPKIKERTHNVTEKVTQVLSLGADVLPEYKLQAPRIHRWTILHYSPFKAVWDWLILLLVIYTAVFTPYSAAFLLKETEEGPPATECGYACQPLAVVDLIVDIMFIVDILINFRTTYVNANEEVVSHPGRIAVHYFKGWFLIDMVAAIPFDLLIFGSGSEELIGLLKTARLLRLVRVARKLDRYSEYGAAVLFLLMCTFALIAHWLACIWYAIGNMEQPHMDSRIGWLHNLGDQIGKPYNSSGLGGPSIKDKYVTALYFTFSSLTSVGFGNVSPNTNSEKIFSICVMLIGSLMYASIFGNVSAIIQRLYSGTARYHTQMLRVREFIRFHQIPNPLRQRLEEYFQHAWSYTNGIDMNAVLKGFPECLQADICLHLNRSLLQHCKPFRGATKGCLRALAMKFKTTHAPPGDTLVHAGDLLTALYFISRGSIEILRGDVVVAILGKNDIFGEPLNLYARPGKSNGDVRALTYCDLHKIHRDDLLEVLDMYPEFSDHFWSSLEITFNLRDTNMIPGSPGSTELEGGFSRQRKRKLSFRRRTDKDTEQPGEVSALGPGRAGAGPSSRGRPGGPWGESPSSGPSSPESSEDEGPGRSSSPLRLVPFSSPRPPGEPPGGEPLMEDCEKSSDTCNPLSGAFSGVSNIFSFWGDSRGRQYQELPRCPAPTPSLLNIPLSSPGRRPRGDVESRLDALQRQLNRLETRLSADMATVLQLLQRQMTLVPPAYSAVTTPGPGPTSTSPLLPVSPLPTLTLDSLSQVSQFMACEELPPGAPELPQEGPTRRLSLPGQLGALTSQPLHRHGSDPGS
In short: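 Kinetic two-minute fluorescence traces, sampled at 1 s, were collected following thallium stimulus of U2OS cells (1000 per well) that had been cultured overnight at 37 C and loaded with FluxOR II.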

[6] = target: Cytochrome P450 3A4 (Homo sapiens) (UniProt P08684); experiment: Cytochrome P450 Family 3 Subfamily A Member 4 (CYP3A4) small molecule antagonists: luciferase reporter qHTS assay (AID 1671201); conditions: P450-Glo CYP3A4 enzyme, luciferin luminescence, 1 h; series mostly up to 115 µM; further: nearly all actives have a fitted effect of over 50% in size
Cytochrome P450 3A4 (Homo sapiens), sequence (P08684 whole entry, looked up): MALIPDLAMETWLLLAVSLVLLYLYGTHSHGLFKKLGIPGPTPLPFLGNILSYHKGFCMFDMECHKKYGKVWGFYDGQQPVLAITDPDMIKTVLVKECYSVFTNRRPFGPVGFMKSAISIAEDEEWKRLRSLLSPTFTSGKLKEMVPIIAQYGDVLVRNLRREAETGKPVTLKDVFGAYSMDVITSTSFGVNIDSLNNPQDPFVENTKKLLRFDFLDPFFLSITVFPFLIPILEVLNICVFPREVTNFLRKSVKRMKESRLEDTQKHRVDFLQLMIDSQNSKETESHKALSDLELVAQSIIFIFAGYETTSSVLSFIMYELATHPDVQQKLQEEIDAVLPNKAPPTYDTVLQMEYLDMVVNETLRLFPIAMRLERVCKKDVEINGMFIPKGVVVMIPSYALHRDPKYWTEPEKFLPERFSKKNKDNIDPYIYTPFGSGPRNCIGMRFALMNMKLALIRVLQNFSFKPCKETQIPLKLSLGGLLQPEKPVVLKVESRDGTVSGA
In short: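 Proluciferin-to-luciferin conversion by CYP3A4, NADPH-regenerated, 1 h RT; luminescence read as RLU. Ketoconazole as control.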

[7] = target: Cytochrome P450 2D6 (Homo sapiens) (UniProt P10635); experiment: Cytochrome P450 Family 2 Subfamily D Member 6 (CYP2D6) small molecule antagonists: luciferase reporter qHTS assay (AID 1671196); conditions: P450-Glo CYP2D6 enzyme assay, luciferin luminescence, 1 h; series mostly up to 115 µM; further: nearly all actives have a fitted effect of over 50% in size; further: potency means the concentration at half of the fitted maximal effect
Cytochrome P450 2D6 (Homo sapiens), sequence (P10635 whole entry, looked up): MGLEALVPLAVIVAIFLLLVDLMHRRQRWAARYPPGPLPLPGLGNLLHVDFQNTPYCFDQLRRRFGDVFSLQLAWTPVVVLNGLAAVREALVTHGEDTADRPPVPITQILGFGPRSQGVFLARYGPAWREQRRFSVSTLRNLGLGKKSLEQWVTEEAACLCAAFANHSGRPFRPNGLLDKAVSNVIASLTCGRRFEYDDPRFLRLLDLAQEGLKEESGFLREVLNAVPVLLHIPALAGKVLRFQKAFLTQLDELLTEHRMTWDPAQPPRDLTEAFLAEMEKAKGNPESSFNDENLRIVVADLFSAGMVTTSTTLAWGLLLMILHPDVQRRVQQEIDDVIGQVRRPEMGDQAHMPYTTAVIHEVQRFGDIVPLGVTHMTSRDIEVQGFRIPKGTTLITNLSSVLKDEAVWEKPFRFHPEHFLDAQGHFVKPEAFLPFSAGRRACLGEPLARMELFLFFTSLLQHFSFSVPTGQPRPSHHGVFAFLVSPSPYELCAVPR
In short: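 Inhibition of CYP2D6 was gauged by loss of luminescence, since light produced tracks the luciferin generated from a proluciferin substrate. A 10 min room-temperature preincubation preceded 1 h NADPH-supported turnover.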

[8] = target: Cytochrome P450 2C9 (Homo sapiens) (UniProt P11712); experiment: Cytochrome P450 Family 2 Subfamily C Member 9 (CYP2C9) small molecule antagonists: luciferase reporter qHTS assay (AID 1671198); conditions: P450-Glo CYP2C9 enzyme assay, luciferin luminescence; series mostly up to 115 µM; further: nearly all actives have a fitted effect of over 50% in size; further: potency means the concentration at half of the fitted maximal effect
Cytochrome P450 2C9 (Homo sapiens), sequence (P11712 whole entry, looked up): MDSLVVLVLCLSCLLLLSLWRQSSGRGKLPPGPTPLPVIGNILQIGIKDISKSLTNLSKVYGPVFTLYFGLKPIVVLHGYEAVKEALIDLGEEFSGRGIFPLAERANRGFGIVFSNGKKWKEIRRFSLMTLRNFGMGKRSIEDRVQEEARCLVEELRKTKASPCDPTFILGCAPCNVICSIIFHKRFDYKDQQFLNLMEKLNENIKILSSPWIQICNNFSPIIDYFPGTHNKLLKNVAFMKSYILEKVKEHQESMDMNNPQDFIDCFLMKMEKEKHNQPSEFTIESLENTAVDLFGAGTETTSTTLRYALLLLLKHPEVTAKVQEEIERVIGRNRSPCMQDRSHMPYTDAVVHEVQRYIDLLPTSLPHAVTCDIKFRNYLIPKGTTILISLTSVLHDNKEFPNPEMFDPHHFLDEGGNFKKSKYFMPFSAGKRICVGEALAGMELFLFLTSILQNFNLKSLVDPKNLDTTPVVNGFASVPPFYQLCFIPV
In short: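 P450-Glo proluciferin substrate with CYP2C9 enzyme; 10 min RT preincubation, then NADPH regeneration 1 h at 37C; luciferin detection reagent 20 min RT, luminescence in relative luminescence units.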

[9] = target: Cytochrome P450 2C19 (Homo sapiens) (UniProt P33261); experiment: Cytochrome P450 Family 2 Subfamily C Member 19 (CYP2C19) small molecule antagonists: luciferase reporter qHTS assay (AID 1671197); conditions: P450-Glo CYP2C19 enzyme, luciferin luminescence, 1 h; series mostly up to 115 µM; further: nearly all actives have a fitted effect of over 65% in size; further: potency means the concentration at half of the fitted maximal effect
Cytochrome P450 2C19 (Homo sapiens), sequence (P33261 whole entry, looked up): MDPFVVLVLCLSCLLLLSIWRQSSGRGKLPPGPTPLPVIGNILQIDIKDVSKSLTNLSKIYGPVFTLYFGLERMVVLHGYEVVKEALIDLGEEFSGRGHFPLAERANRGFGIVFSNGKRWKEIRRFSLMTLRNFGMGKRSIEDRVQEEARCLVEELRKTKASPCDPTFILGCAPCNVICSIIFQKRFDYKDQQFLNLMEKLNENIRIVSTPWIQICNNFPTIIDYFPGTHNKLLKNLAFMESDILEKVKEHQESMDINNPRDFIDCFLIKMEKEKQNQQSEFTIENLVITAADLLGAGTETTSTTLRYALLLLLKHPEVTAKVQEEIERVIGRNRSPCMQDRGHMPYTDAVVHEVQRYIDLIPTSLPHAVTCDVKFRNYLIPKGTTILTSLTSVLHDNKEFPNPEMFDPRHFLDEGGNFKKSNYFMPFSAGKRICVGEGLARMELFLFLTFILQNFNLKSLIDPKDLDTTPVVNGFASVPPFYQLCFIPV
In short: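 Quantitative high-throughput screen of the Tox21 library using CYP2C19 with proluciferin substrate. Reaction: NADPH regeneration, 37C, 1 h, after 10 min compound preincubation at room temperature. Readout: luminescence.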
On the % scale 0 is the no-effect control and ±100 the full control effect.

NCc1ccc(S(N)(=O)=O)cc1
inactive: max activation [1] -0.0614% | Potency [2] | Potency [3] | Potency [4] | Potency [5] | Potency [6]

Cc1c(NC(=O)c2cccnc2)c(=O)n(-c2ccccc2)n1C
inactive: max activation [1] -1.68% | Potency [2] | Potency [3] | Potency [7] | Potency [8] | Potency [4] | Potency [5] | Potency [6]

CCCCSCCCC
inactive: Potency [7] | Potency [4] | Potency [5] | Potency [6]
active: Potency [9] 79.6 µM | Potency [8] 63.3 µM

Fc1ccccc1
inactive: Potency [7] | Potency [9] | Potency [8] | Potency [4] | Potency [5] | Potency [6]

CCC(=O)c1c(O)cc(O)cc1O
active: Potency [8] 13.8 µM | Potency [4] 12.9 µM
inactive: Potency [2] | Potency [3] | Potency [9] | Potency [5]

CCOC(CN1CCN(CC(C)C(=O)c2ccccc2)CC1)c1ccccc1 (stereo unspecified)
active: Potency [3] 10 µM | Potency [7] 0.213 µM | Potency [5] 10.4 µM
inactive: max activation [1] 1.41% | activity change, negative = inhibition [4] 12.6% [at 23.6 µM] | activity change, negative = inhibition [6] 51.9% [at 23.6 µM]

CN1CCOC(c2ccccc2)c2ccccc2C1 (stereo unspecified)
inactive: max activation [1] -1.81% | Potency [5]

CCCCCCCCCCCCCBr
active: Potency [9] 70.8 µM | Potency [4] 22.4 µM
inactive: Potency [7] | Potency [8] | Potency [5] | Potency [6]

CC(C)OC(=O)CCC(=O)OC(C)C
inactive: Potency [7] | Potency [9] | Potency [8] | Potency [4] | Potency [5] | Potency [6]

C[Si]1(C)O[Si](C)(C)O[Si](C)(C)O[Si](C)(C)O[Si](C)(C)O1
inactive: Potency [7] | Potency [9] | Potency [8] | Potency [4] | Potency [5] | Potency [6]

C=CC(=O)OCC1CCCO1 (stereo unspecified)
inactive: Potency [7] | Potency [9] | Potency [8] | Potency [4] | Potency [5] | Potency [6]

CC1=NN(c2ccc(S(=O)(=O)O)cc2)C(=O)C1
inactive: Potency [7] | Potency [8] | Potency [4] | Potency [5] | Potency [6]
active: Potency [9] 79.6 µM

CC(Oc1cc(Cl)ccc1Cl)C(=O)O (stereo unspecified)
active: Potency [8] 71 µM
inactive: Potency [7] | Potency [9] | Potency [4] | Potency [5]

CCn1cc(C(=O)O)c(=O)c2cnc(N3CCCC3)nc21
inactive: max activation [1] -0.363% | activity change, negative = inhibition [7] -1.62% [at 10.5 µM] | activity change, negative = inhibition [9] -11.6% [at 10.5 µM] | activity change, negative = inhibition [5] -5.15% [at 6.97 µM]

COc1cc(/C=C/C(N)=O)cc(OC)c1OC
active: Potency [4] 21.9 µM
inactive: Potency [7] | Potency [9] | Potency [8] | Potency [5] | Potency [6]

CCC(=O)Oc1ccc2c(c1)CC[C@@H]1[C@@H]2CC[C@@]2(C)[C@H]1C[C@@H](OC(=O)CC)[C@@H]2OC(=O)CC
active: Potency [9] 27.5 µM | Potency [8] 24.5 µM
inactive: Potency [7] | Potency [4] | Potency [5] | Potency [6]
